Consider 50 molecules from ChEMBL document CHEMBL3988442, “University of Dundee, Small-Polar-MMV Screening Library” (2021).

Test [1] concerns the target T1, Aspartate--tRNA(Asp/Asn) ligase (Mycobacterium tuberculosis (strain ATCC 25618 / H37Rv)) (UniProt P9WFW3). Also: in the data most compounds retested in dose-response had high values.
T1 sequence (whole entry): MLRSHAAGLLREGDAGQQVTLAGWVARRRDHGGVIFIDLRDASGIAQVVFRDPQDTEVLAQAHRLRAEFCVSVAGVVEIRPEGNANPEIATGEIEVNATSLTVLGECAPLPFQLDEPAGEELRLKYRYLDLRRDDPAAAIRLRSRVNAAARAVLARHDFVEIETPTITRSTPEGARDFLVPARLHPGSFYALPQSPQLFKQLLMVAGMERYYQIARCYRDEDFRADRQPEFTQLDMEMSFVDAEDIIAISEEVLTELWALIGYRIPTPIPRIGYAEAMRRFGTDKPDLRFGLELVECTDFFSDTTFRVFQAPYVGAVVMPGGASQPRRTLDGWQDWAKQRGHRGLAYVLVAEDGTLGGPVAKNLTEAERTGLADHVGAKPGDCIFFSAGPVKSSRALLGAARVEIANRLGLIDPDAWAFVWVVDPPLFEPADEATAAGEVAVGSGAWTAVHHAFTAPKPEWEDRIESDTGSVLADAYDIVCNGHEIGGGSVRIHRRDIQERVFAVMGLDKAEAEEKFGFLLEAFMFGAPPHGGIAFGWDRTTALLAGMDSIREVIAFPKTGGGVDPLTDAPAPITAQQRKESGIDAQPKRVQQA
As to the kind of experiment: Assay for Asp RNA synthetase-1 from Mycobacterium tuberculosis. The format is functional. On the set-up: scale not given: direction of the effect not stated beside the values. Particulars: 30 µM.

Test [2] concerns the target Shiga toxin 2 (Escherichia coli O157:H7) (UniProt P09385+P09386). Nature of the test: E. coli 0.157:H7 Shiga Toxin SOP - stx2 screening assay. In kind it is functional. On the set-up: scale not given: direction of the effect not stated beside the values. Particulars: 30 µM.

Turning to `Clc1ccccc1-c1nc(CNC2CCc3ncnn3C2)cs1` (stereo not given), the results for the Percent Effect in test [1] and in test [2] were -0.745% and -6.39%, respectively.
The like results for `CC(C)CCN1CC2(CCCN(C(=O)c3cscn3)C2)CCC1=O` (stereo not given) were, in that order, 8.2% and -13.4%.
The like results for `CCC1CN(CCNC(C)=O)CCN1CCOC` (stereo not given) were, in that order, 15% and 16.5%.
The like results for `O=C(O)[C@@H]1CN(C(=O)c2ccc3[nH]nnc3c2)C[C@H]1c1cccc(F)c1` were, in that order, -0.0228% and -15.6%.
As for `Cc1cc2nc(SCC(=O)N3CCCC3)n(C(C)C)c(=O)c2[nH]1`, the Percent Effect in test [1] was 0.509%; in test [2] it was -18%.
The like results for `Cn1ccc(CN2CCC(OCCc3ccccc3)CC2)cc1=O` were, in that order, 2.67% and 8.32%.
The matching figures for `c1ncn(Cc2cnc3n2CCN(Cc2ccsc2)CC3)n1`: -1.22% and -2.1%.
The matching figures for `CC(=O)Nc1nc(C(=O)N2CCCC2c2ccccc2C)cs1` (stereo not given): -0.698% and 1.85%.
On to `NCCn1nc(C2CCN(C(=O)CC3CCCCC3)C2)c2nccnc21` (stereo not given), for which the Percent Effect in test [1] is 1.37%; in test [2], -31.7%.
The matching figures for `Cc1noc([C@H]2C[C@@H]3CCN(C(=O)N(C)C)C[C@H]3O2)n1`: 3.32% and -1.56%.
`O=S(=O)(CCN1CCOC(Cn2cccn2)C1)C(F)(F)F` (stereo not given): the Percent Effect in test [1] came out at 8.08%; in test [2] it was 191%.
The like results for `Cc1oc(C(=O)O)cc1S(=O)(=O)Nc1cc(Cl)ccc1F` were, in that order, -2.58% and 17.5%.
The like results for `O=C(Cn1cc(I)cn1)Nc1cccnc1` were, in that order, 1.95% and -36.6%.
As to `Cc1cncc(C(=O)N2Cc3ccccc3C3(CCN(C)CC3)C2)c1`, the Percent Effect in test [1] was -2.03%; in test [2], -1.24%.
The matching figures for `O=C(NC1CCC1)[C@@H]1C[C@@H]2CCN(Cc3cccs3)C[C@@H]2O1`: -2.46% and -16.7%.
The matching figures for `COc1cccc(CNc2cnn(C)c(=O)c2Cl)c1`: -6.1% and 11.4%.
The matching figures for `c1nc(COCC2CC2)c2n1CCCN(CC1CC1)C2`: -0.611% and -11.2%.
In the case of `CN1CCN(Cc2nnc(C3CCN(CC4CC4)CC3)n2C)CC1`, the Percent Effect in test [1] is -0.891%; in test [2], 2.65%.
Regarding `CCc1nc(CN(C(C)=O)C2CCN(Cc3cnc(C)cn3)C2)no1` (stereo not given), the Percent Effect in test [1] was -0.742%; in test [2] it was -16.6%.
The matching figures for `CNc1cncc(C2CCCN2Cc2ccccc2OCC(=O)O)n1` (stereo not given): 4.48% and 3.64%.
The like results for `Fc1ccc(CN2CCCC(Cn3cncn3)C2)c2ncccc12` (stereo not given) were, in that order, 14.3% and -38.7%.
The like results for `Cn1cc(C(=O)NC2CCN(C(=O)NCCSC(F)(F)F)CC2)cn1` were, in that order, 0.597% and -30.6%.
With `Cc1nc([C@@H]2C[C@@H]3CCN(C(=O)c4ccnnc4)C[C@H]3O2)sc1C`, the Percent Effect in test [1] is 4.24%; in test [2], -9.81%.
The matching figures for `Cc1cc(C)n(CC2CCCN2C(=O)c2c[nH]c3ncccc23)n1` (stereo not given): -1.92% and 26.8%.
The matching figures for `Cc1cnc(CN(C)C2CCN(CC(=O)Nc3nncs3)C2)o1` (stereo not given): 3.17% and -13.8%.
`CC(C)N(C)Cc1nnc2n1CCN(Cc1ccncc1)CC2`: the results for the Percent Effect in test [1] and in test [2] were 3.87% and 1.49%, respectively.
For the molecule `CC(=O)N(Cc1ncc(C)o1)C1CCN(CCNC2CCCCC2)C1` (stereo not given), the values for the Percent Effect in test [1] and in test [2] were 1.34% and -30.8%, respectively.
The like results for `CCC1=N[C@@]2(CC[C@@H]3CN(C(=O)NC(C)C)C[C@@H]32)C(=O)N1C` were, in that order, -7.39% and 3.05%.
For the molecule `CC(=O)N1[C@@H](C(=O)NCC2CC2)C[C@@H]2CN(Cc3ccco3)C[C@@H]21`, the figures for the Percent Effect in test [1] and in test [2] were 0.523% and -11.8%, respectively.
The matching figures for `CC(NCc1ccncc1)c1cc(F)ccc1N1CCN(C)CC1` (stereo not given): 0.183% and -4.73%.
The like results for `O=C(NCCC1=CCCCC1)NCc1nnc2n1CCC2` were, in that order, 2.5% and 24.3%.
Turning to `NCC1CN(c2nc(-c3ccccc3)nc3c2CCNCC3)CCO1` (stereo not given), the Percent Effect was -0.798% in test [1] and -22.2% in test [2].
The matching figures for `Cc1nc(C2CCCN2Cc2nc(C)c(C)o2)no1` (stereo not given): -0.728% and 7.48%.
Turning to `CCc1cnc(CN(C(C)=O)C2CCN(CCc3cnn(C)c3)C2)o1` (stereo not given), the results for the Percent Effect in test [1] and in test [2] were -5.68% and 20.4%, respectively.
Consider `COCC(=O)N1Cc2cnc(Cc3ccc(OC)cc3)nc2C1`, for which the Percent Effect in test [1] was 2.73%; in test [2] it was -8.2%.
As for `Cc1nc(C)n(CC2CN(Cc3cccnc3)CCO2)n1` (stereo not given), the Percent Effect amounted to 5.17% in test [1] and 26.5% in test [2].
The like results for `Fc1cnc(N2C[C@H]3CCC[C@@]3(COc3ccccn3)C2)nc1` were, in that order, 0.435% and 2.51%.
The like results for `Cc1ccc(-c2nc(CNCCn3cccn3)cs2)o1` were, in that order, -0.233% and 13%.
The matching figures for `COc1ccc(C(=O)N2C[C@@H](CN3CCOCC3)[C@@H](CO)C2)c(C)c1`: -0.54% and 2.18%.
Turning to `CC(C)c1nn(C)c(N(C)C)c1CNCC(O)c1ccccc1F` (stereo not given), the Percent Effect was -7.16% in test [1] and -23.3% in test [2].
The matching figures for `CC(=O)c1cccc(NC(=O)COc2c(C)n(C)ccc2=O)c1`: 1.07% and -59.3%.
Consider `O=C(c1ccc(F)cc1F)N1C[C@@H](O)[C@H](N2CCOCC2)C1`, for which the Percent Effect in test [1] is 4.46%; in test [2] it was -20.4%.
For the molecule `O=C1CO[C@@H]2CN(CC3CCOCC3)C[C@H]2N1CC1CC1`, the Percent Effect in test [1] was 14.8%; in test [2] it was 5.99%.
The matching figures for `COCCN1CCN(Cc2ccc(F)c(C)c2)[C@H]2CS(=O)(=O)C[C@H]21`: -3.12% and -5.44%.
Consider `CC(C)c1ncncc1C(=O)N1CCN(Cc2cscn2)CC1`, for which the Percent Effect in test [1] was -2.56%; in test [2] it was -22.9%.
The like results for `Cc1nc(C2CCCN2C(=O)c2cnns2)no1` (stereo not given) were, in that order, -4.19% and 27.5%.
The like results for `Cc1cc(NC(=O)N2CCN(c3nc(C)c(C)s3)CC2)no1` were, in that order, 0.38% and -22.7%.
As for `CCn1cnnc1CNC(=O)N1CCN(c2nc(C)c(C)s2)CC1`, the figures for the Percent Effect in test [1] and in test [2] were -5.01% and -22.1%, respectively.
The matching figures for `CC(C)(C)c1nnc(CN2CCN(S(C)(=O)=O)CC2)o1`: 1.17% and -26.2%.
The matching figures for `CCN(CC)S(=O)(=O)N1CCCC(c2ccc(C(=O)O)cc2)C1` (stereo not given): -0.279% and -2.52%.
